This is an account of results in PubChem BioAssay (NCATS).

Values joined by “and” are separate entries in the source; they are usually repeats but may differ in a detail not shown here. Identical values can stand only once. Records with an inconclusive call do not appear. Active and inactive are the calls of the source. Unless noted, the call rests on the fitted dose curve.

Assay [1] deals with Glucocorticoid receptor (Homo sapiens) (UniProt P04150). The experiment in a line: qHTS assay for small molecule antagonists of glucocorticoid receptor signaling (AID 588533; active means well fitted inhibition curve with a large enough effect in the signal ratio, with a control signal flat, not every such curve was filed as active; the % refers to the signal ratio;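 further: cells stimulated with 2 nM dexamethasone as agonist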; further: potency means the concentration at half of the fitted maximal effect). In short, it runs like this: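 Antagonist-mode qHTS: compound titrations added to GRE-bla HeLa cells, then dexamethasone 2 nM final; 18 h, 37 C. CCF4 FRET fluorescence normalized to dexamethasone and DMSO; IC50 from Hill fit.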

In assay [2] the target is Peroxisome proliferator-activated receptor gamma (Homo sapiens) (UniProt P37231). The experiment in a line: qHTS assay for small molecule agonists of peroxisome proliferator-activated receptor gamma signaling (AID 588536; active means well fitted curve in the direction sought with a large enough effect in the signal ratio, with a control signal flat, not every such curve was filed as active; the % refers to the signal ratio;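 further: 0% = DMSO basal wells and 100% = rosiglitazone at 2 µM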). In outline:
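Beta-lactamase reporter read-out: CCF4 fluorescence (ex 405, em 460/530 nm) after 2 h at RT. HEK293 GeneBLAzer cells were treated for 16 h at 37 C. Hill fits gave EC50 and efficacy versus 2 uM rosiglitazone (100%) and DMSO (0%).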

A short description of assay [3]: qHTS assay for small molecule agonists of retinoid X receptor alpha signaling (AID 588544).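 On activation: 0% = DMSO basal wells and 100% = reference agonist.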 The settings on record: HEK293T RXRa-UAS-bla, beta-lactamase reporter, 18 h; 530 nm emission.
In assay [4] the target is Retinoic acid receptor RXR-alpha (Homo sapiens) (UniProt P19793). Described as above.
Assay [5] addresses Thyroid hormone receptor beta (Homo sapiens) (UniProt P10828). The experiment in a line: qHTS assay for small molecule agonists of thyroid hormone receptor beta signaling (AID 588545). In short, it runs like this: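 In this cell-based screen, titrated compounds act on HEK 293 cells held in medium with 2% charcoal/dextran FBS, NEAA and pyruvate for 18 hrs at 37 C. Responses are expressed relative to T3 (10 nM) as 100% and basal DMSO as 0%.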

Assay [6] can be described thus: qHTS assay for small molecule antagonists of retinoid X receptor alpha signaling (AID 588546; active means well fitted inhibition curve with a large enough effect in the signal ratio, with a control signal flat, not every such curve was filed as active; the % refers to the signal ratio;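 further: cells stimulated with 9-cis-retinoic acid as agonist; on the % scale 0 is the no-effect control and ±100 the full control effect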). As to conditions: HEK293T RXRa-UAS-bla, beta-lactamase ratio, antagonist mode; measured here: W530 green channel, cytotoxicity proxy. In short, it runs like this: (§1)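 Beta-lactamase reporter inhibition, read as CCF4 fluorescence ratio (ex 405, em 460/530 nm) after 2 h at RT. HEK293T UAS-bla cells, 2500/well, were stimulated with 9-cis-RA at 500 or 100 nM final alongside test compound for 18 h at 37 C.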

The target of assay [7] is Retinoic acid receptor RXR-alpha (Homo sapiens) (UniProt P19793). The description is as above. As to conditions: HEK293T RXRa-UAS-bla, beta-lactamase ratio, antagonist mode. In outline: as §1
In assay [8] the target is Thyroid hormone receptor beta (Homo sapiens) (UniProt P10828). The experiment in a line: qHTS assay for small molecule antagonists of thyroid hormone receptor beta signaling (AID 588547; active means well fitted inhibition curve with a large enough effect in the signal ratio, with a control signal flat, not every such curve was filed as active; the % refers to the signal ratio;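 further: cells stimulated with 0.4 nM T3 agonist during compound exposure; series mostly up to about 77 µM; on the % scale 0 is the no-effect control and ±100 the full control effect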). As to conditions: TR-UAS-bla HEK293, beta-lactamase ratio, antagonist mode, 18 h. In short, it runs like this: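 Inhibition of T3-driven (0.4nM final) beta-lactamase reporter activity was measured over 0.59 nM to 92 uM compound after 18 h at 37 C. The cells were GripTite HEK293 TR-UAS-bla in charcoal/dextran-stripped serum, with CCF4 ratio read-out and IC50 from Hill fits.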

For assay [9], the target named is Luciferin 4-monooxygenase (Photinus pyralis) (UniProt P08659). The experiment in a line: Biochemical firefly luciferase enzyme assay for NPC (AID 624030; active means well fitted curve in the direction sought with a large enough effect; an effect the other way counts as inactive or inconclusive; further: nearly all actives have a fitted effect of over 70% in size; further: potency means the concentration at half of the fitted maximal effect). In short, it runs like this:
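Direct inhibition of firefly luciferase enzyme (10 nM final, 50 mM Tris Acetate) assessed by luminescence within 5 minutes. Percent activity scaled between DMSO and PTC124 positive control, with concentration-effect curves classified by fit quality and response.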

Assay [10] addresses Peroxisome proliferator-activated receptor delta (Homo sapiens) (UniProt Q03181). The experiment in a line: qHTS assay for small molecule agonists of peroxisome proliferator-activated receptor delta signaling (AID 588534).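 Further: 0% = DMSO basal wells and 100% = positive control agonist at 10 µM.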 In outline:
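EC50 and efficacy values derive from Hill fits of a concentration series in a beta-lactamase reporter cell assay. Exposure is 18 hrs at 37 C, with CCF4 fluorescence as the readout.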

Assay [11] addresses Voltage-gated inwardly rectifying potassium channel KCNH2 (Homo sapiens) (UniProt Q12809). The experiment in a line: qHTS Assay for Small Molecule Inhibitors of the Human hERG Channel Activity (AID 588834; active means well fitted curve in the direction sought with a large enough effect; an effect the other way counts as inactive or inconclusive;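 further: lower thallium flux fluorescence means stronger hERG block; nearly all actives have a fitted effect of over 50% in size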; further: potency means the concentration at half of the fitted maximal effect). In outline: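 Thallium serves as surrogate for K+ influx through BacMam-delivered hERG in U2OS cells. Compounds are added for about 10 minutes after dye loading; stimulation buffer then starts flux, monitored kinetically on FDSS.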

Assay [12] in a line: qHTS assay for small molecule antagonists of peroxisome proliferator-activated receptor delta signaling (AID 588535; active means well fitted inhibition curve with a large enough effect in the signal ratio, with a control signal flat, not every such curve was filed as active; the % refers to the signal ratio; further: potency means the concentration at half of the fitted maximal effect;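 on max response: cells co-treated with a PPAR-delta agonist as stimulator during compound exposure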). The settings on record: HEK293T PPARd-UAS-bla, beta-lactamase FRET ratio, 18 h; 460 nm channel. In short, it runs like this: (§2)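 Antagonist-mode qHTS using GeneBLAzer PPAR-delta-UAS-bla HEK293T cells; compound exposure 18 hrs at 37 C over a titration. Ratiometric CCF4 fluorescence at 460/530 nm; concentration-response points fitted to the Hill equation.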

For assay [13], the target named is Peroxisome proliferator-activated receptor delta (Homo sapiens) (UniProt Q03181). The assay is described as above. In outline:
as §2

Assay [14] deals with Peroxisome proliferator-activated receptor gamma (Homo sapiens) (UniProt P37231). The experiment in a line: qHTS assay for small molecule antagonists of peroxisome proliferator-activated receptor gamma signaling (AID 588537; active means well fitted inhibition curve with a large enough effect in the signal ratio, with a control signal flat, not every such curve was filed as active; the % refers to the signal ratio;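 further: reporter cells co-stimulated with 50 nM rosiglitazone agonist during compound treatment; % of control where 0% means no effect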). In outline:
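Cell-based beta-lactamase assay; GW9662 served as the antagonist control. Stimulation used rosiglitazone, final 50 nM, 16 h, 37 C.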

Assay [15] has as its target Vitamin D3 receptor (Homo sapiens) (UniProt P11473). The experiment in a line: qHTS assay for small molecule antagonists of vitamin D receptor signaling (AID 588541). Further: potency means the concentration at half of the fitted maximal effect. In outline:
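Antagonist-mode beta-lactamase reporter assay: HEK293T VDR-UAS-bla cells were exposed to titrated compound alongside 1-alpha,25-dihydroxyvitamin D3 at 3 nM final for 16 h. Values were normalized to the 50 nM agonist control and DMSO basal, with IC50 and efficacy from Hill equation fits.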

For assay [16] the target is unchanged. The experiment in a line: qHTS assay for small molecule agonists of vitamin D receptor signaling (AID 588543).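 Further: 0% = DMSO basal and 100% = reference agonist control.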 In short, it runs like this: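 VDR-UAS-bla HEK293T cells, 2000/well, 2% charcoal-stripped FBS; compound titration 16 h at 37 C; CCF4 beta-lactamase ratio read. Normalized to 50 nM 1-alpha,25-dihydroxyvitamin D3 (100%) and DMSO; Hill fit gives EC50, efficacy.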

The target in assay [17] is Glucocorticoid receptor (Homo sapiens) (UniProt P04150). The experiment in a line: qHTS assay for small molecule agonists of glucocorticoid receptor signaling (AID 588532; active means well fitted curve in the direction sought with a large enough effect in the signal ratio, with a control signal flat; the % refers to the signal ratio;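 further: 100% = dexamethasone at 0.1 µM and 0% = DMSO only wells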). The settings on record: HeLa MMTV-bla, beta-lactamase ratio, agonist, 18 h; stronger effect = higher value; percent of dexamethasone control, DMSO zero. In short, it runs like this:
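Quantitative HTS using CellSensor MMTV-bla HeLa cells in charcoal/dextran-treated serum; compounds tested up to 92 uM. After 18 h at 37 C, CCF4 dye reported reporter induction.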

Assay [18] in a line: S16 Schwann cell viability assay (CellTiter-Glo assay) (AID 624031; active means well fitted curve in the direction sought with a large enough effect; an effect the other way counts as inactive or inconclusive; further: nearly all actives have a fitted effect of over 70% in size; further: potency means the concentration at half of the fitted maximal effect). In outline: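 Parental S16 cells, 24 h compound, 37 °C. ATP-luminescence viability; DMSO = 0% activity, empty wells as reference; curves classified by fit quality and efficacy.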
Assay [19] can be described thus: S16 Schwann cell PMP22 intronic element firefly luciferase assay (AID 624032; active means well fitted curve in the direction sought with a large enough effect; an effect the other way counts as inactive or inconclusive; further: nearly all actives have a fitted effect of over 30% in size; further: potency means the concentration at half of the fitted maximal effect). In outline:
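Luciferase reporter of PMP22 intronic-element expression in stably transfected S16 rat Schwann cells, read by ONE-Glo luminescence after 24 h compound exposure at 37 C. Activity scaled between DMSO (0%) and positive-control PTC124; concentration-effect curves quality-classified.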

Chain of Voltage-gated inwardly rectifying potassium channel KCNH2 (Homo sapiens) (Q12809 whole entry, looked up): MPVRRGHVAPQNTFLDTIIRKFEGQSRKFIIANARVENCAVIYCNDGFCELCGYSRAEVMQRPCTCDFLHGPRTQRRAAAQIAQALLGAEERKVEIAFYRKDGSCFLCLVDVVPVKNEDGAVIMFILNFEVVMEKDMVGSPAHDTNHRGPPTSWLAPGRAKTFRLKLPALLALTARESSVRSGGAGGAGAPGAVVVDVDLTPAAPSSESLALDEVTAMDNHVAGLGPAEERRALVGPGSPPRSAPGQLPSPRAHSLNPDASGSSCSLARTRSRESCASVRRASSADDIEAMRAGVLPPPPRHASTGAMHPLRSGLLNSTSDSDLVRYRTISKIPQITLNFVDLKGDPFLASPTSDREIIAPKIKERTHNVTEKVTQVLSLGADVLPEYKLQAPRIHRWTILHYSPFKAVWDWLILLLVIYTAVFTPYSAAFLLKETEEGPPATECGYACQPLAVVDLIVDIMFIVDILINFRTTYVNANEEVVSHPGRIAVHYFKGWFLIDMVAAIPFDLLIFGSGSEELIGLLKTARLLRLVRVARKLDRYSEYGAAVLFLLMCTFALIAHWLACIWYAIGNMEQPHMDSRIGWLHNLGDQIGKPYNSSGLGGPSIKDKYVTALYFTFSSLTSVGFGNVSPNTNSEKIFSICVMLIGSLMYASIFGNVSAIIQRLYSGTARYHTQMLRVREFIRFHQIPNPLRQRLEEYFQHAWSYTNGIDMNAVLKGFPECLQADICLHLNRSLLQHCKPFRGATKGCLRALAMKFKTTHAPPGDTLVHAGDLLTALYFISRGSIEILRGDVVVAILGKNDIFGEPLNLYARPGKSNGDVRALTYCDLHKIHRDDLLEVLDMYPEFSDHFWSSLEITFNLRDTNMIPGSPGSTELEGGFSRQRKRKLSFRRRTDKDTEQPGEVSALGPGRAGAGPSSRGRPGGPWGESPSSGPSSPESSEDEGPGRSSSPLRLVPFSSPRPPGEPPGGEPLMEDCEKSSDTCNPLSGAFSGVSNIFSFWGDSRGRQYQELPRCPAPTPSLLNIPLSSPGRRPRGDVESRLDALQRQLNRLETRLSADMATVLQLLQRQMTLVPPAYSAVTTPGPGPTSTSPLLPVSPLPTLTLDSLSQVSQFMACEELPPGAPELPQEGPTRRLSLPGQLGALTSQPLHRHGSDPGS
Chain of Retinoic acid receptor RXR-alpha (Homo sapiens) (P19793 whole entry, looked up): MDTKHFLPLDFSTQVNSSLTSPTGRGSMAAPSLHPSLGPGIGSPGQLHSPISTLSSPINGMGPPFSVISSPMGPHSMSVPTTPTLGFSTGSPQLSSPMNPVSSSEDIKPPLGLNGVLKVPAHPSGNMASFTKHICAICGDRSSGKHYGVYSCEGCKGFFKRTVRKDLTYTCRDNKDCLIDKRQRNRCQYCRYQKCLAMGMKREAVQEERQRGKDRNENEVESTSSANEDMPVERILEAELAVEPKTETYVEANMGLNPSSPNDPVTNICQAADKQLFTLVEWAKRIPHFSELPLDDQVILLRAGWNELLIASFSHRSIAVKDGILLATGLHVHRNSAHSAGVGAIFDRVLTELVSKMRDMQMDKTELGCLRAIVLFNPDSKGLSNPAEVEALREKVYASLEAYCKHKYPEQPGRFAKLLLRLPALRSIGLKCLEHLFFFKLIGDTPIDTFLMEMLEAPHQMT
Chain of Thyroid hormone receptor beta (Homo sapiens) (P10828 whole entry, looked up): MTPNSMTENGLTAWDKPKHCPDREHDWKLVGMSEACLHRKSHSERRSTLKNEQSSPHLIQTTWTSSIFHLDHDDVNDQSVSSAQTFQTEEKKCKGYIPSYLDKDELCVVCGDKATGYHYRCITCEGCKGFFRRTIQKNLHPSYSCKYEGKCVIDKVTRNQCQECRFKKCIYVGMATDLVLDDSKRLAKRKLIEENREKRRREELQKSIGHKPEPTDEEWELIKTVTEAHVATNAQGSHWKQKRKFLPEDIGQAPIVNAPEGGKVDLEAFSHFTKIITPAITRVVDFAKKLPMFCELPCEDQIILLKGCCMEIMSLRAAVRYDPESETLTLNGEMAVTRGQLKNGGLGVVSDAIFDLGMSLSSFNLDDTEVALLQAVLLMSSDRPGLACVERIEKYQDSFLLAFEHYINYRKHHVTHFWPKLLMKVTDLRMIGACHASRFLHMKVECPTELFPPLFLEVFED
Chain of Glucocorticoid receptor (Homo sapiens) (P04150 whole entry, looked up): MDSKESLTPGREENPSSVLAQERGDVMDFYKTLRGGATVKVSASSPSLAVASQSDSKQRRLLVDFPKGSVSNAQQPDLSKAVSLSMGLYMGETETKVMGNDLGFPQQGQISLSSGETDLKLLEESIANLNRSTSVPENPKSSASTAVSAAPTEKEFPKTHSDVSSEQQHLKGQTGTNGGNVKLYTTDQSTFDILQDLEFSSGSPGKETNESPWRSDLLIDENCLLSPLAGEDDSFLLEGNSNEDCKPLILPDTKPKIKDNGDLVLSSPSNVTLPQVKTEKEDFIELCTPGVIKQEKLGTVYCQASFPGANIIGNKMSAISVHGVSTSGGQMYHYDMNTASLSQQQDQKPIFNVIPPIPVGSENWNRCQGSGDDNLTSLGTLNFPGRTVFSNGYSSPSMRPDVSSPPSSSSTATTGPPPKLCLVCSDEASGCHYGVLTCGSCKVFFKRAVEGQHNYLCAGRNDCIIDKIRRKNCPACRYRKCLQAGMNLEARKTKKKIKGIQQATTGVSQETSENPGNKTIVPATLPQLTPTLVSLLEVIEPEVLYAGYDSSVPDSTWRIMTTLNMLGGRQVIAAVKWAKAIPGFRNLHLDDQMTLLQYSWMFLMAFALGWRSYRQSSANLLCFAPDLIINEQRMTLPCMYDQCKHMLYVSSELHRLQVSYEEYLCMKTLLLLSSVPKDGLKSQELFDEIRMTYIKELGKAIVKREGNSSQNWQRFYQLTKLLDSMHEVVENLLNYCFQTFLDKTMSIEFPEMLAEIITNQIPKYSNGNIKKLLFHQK
Chain of Luciferin 4-monooxygenase (Photinus pyralis) (P08659 whole entry, looked up): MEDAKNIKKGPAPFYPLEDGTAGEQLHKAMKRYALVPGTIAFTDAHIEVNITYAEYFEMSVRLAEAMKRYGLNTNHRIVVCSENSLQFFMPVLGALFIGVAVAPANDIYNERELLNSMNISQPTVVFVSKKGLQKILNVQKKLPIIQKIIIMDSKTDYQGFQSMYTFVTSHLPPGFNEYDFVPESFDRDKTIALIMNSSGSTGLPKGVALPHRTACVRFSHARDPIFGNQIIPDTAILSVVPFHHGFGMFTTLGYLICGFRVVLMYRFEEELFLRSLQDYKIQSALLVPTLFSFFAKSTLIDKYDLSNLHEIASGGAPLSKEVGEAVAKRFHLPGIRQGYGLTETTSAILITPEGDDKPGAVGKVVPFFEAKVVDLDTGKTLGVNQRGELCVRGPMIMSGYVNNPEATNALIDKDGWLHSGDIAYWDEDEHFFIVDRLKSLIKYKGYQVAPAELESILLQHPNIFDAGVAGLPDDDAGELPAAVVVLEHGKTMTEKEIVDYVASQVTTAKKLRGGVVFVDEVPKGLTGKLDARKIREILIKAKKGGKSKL
Chain of Vitamin D3 receptor (Homo sapiens) (P11473 whole entry, looked up): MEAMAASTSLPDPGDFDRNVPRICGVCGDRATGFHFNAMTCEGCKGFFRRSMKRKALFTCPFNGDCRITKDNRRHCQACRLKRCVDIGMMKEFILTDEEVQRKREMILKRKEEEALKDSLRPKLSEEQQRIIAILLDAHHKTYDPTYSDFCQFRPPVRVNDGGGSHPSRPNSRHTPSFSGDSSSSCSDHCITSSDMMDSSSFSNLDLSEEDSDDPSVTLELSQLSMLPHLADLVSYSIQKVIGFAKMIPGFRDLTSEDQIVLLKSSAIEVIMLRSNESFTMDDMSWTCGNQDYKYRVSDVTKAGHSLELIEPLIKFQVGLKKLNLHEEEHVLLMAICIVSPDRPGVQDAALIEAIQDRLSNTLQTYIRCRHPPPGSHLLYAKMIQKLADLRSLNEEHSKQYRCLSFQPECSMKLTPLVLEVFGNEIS
Chain of Peroxisome proliferator-activated receptor delta (Homo sapiens) (Q03181 whole entry, looked up): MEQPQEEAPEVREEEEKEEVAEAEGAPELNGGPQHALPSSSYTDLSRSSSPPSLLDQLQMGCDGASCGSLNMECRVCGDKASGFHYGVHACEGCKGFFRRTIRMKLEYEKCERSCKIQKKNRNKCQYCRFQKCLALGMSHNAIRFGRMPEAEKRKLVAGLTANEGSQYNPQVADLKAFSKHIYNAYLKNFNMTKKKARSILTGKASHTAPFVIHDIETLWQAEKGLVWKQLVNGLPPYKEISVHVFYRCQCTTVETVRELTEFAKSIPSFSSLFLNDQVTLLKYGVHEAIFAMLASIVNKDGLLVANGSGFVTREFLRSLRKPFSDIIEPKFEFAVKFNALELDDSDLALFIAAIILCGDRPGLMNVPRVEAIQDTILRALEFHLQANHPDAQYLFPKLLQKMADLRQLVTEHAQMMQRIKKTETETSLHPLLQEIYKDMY
Chain of Peroxisome proliferator-activated receptor gamma (Homo sapiens) (P37231 whole entry, looked up): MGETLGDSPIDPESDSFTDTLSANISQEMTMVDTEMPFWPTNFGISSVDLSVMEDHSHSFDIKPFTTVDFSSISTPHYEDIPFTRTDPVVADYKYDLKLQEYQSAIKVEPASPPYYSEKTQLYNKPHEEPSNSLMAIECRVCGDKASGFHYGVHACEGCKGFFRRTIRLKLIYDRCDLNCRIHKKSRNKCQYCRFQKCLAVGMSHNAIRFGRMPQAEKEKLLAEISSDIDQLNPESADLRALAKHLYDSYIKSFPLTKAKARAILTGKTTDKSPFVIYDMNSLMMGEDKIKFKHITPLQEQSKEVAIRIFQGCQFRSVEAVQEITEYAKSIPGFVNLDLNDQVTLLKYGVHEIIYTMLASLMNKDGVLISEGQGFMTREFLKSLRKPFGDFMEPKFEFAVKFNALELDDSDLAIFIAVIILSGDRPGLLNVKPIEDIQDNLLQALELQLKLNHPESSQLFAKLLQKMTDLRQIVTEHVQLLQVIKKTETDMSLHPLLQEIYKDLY

For the compound `O=C(O)c1cc(Oc2ccc(C(F)(F)F)cc2Cl)ccc1[N+](=O)[O-]`, the Potency entry in assay [1], in assay [4] and in [9] was “inactive” in each case. Further, the compound was classed as inactive in [2] and in assay [5]. Also, the values for the max response in [3], in [6] and in assay [7] were 11.8%, -4.23% and -9.38% (inactive), respectively. In addition, in assay [8], the activity change % (negative = inhibition) is -21.5% (inactive).
`O=c1cc(-c2ccccc2)oc2ccccc12`: the result in [10] was inactive.
In the case of `Brc1ccccc1-c1ccccc1`, in [10], the compound was called inactive. In assay [11], the Potency is 28.2 µM (active).
As to `Nc1c(Cl)c(Cl)c(Cl)c(Cl)c1Cl`, the compound was called inactive in assay [10], in assay [2] and in [16]. Besides, the max response in assay [12] is 13.6%; in [3] it was -5.48%; in assay [6] it was -3.59%; in [7] it was -8.48% (inactive). The Potency result in assay [13], in assay [14], in assay [15], in assay [4] and in assay [9] was “inactive” each time. For the same compound, the activity change % (negative = inhibition) in assay [8] was 17.1% (inactive).
Consider `CC(C)C(C)(C)C(C)(C)C(C)(C)S`, for which, in assay [10], the compound was classed as inactive.
Still for that read-out and setting: next, `Nc1nc2ccc([N+](=O)[O-])cc2s1`: “inactive”.
In the case of `CCCCCCCCCC(CC)c1ccc(S(=O)(=O)O)cc1` (centres undefined), the activation in assay [17] is 8.71% (inactive) and 0.614% (inactive). For the same compound, the Potency result in assay [1], in [13], in assay [14], in assay [4], in [11] and in assay [9] was “inactive” in each case. Further, the Potency result in assay [18] and in assay [19] was “inactive” throughout. Also, the compound was called inactive in assay [10], in assay [2] and in [5]. In addition, the max response in [12] was -20.6% and 1.67%; in [3] it was 2.78% and -0.585%; in assay [6], -9.16% and 3.96%; in assay [7], 4.12% (inactive) and -4.98% (inactive). In addition, the activity change % (negative = inhibition) in assay [8] is 6.11% (inactive) and -12% (inactive).
In the case of `CN(C)NC(=O)CCC(=O)O`, the call in assay [10], in assay [2], in [16] and in assay [5] was inactive. The max response is -12.7% and 32.6% in assay [12]; 6.92% and -25.6% in [3]; -8.59% and -3.29% in [6]; -0.551% (inactive) and 8.99% (inactive) in [7]. In addition, the Potency result in assay [13], in assay [14], in assay [15], in assay [4] and in assay [11] was “inactive” each time. Besides, in assay [8], the activity change % (negative = inhibition) was -3.38% (inactive).
On to `Nc1ccc(O)c([N+](=O)[O-])c1`, for which the compound was called inactive in assay [10].
In the case of `CC(C)(c1ccc(O)cc1)c1ccc(O)cc1`, the compound was classed as inactive in assay [10]. Further, the Potency result in assay [14], in assay [4] and in assay [11] was “inactive” in each case. Further, the max response in [3] was 0.616% and 8.18%. Besides, the activity change % (negative = inhibition) in assay [8] was -3.91% (inactive).
With `CC(C)Oc1cccc(NC(=O)c2ccccc2C(F)(F)F)c1`, the activation in assay [17] was -4.03% (inactive). Besides, the Potency result in assay [1], in [15] and in assay [9] was “inactive” throughout. Besides, the compound was called inactive in [10], in [16] and in assay [5]. The results for the max response in assay [6] and in [7] were 0.398% and -12.2% (inactive), respectively. Further, the activity change % (negative = inhibition) in [8] is -3.3% (inactive).
For `CC(=O)[O][Hg][c]1ccccc1`, the activation in [17] is 23.7% (inactive). Besides, the Potency in [1] is 0.141 µM (active); in assay [13] it was 2.82 µM (active); in assay [15] it was 1.58 µM (active) and 2.51 µM (active); in assay [11], 14.1 µM (active) and 25.1 µM (active); in [9] it was 2.56 µM (active); in assay [18] it was 0.907 µM (active). For the same compound, the Potency in assay [19] was 1.14 µM (active). Further, the max response in assay [12] is -98.8%.
